Drawing on PubChem BioAssay (NCI), this text covers growth for 40 molecules.

The structures appear in SMILES notation. About 83,000 compounds went through this panel and 20% of them were active in at least one assay; those are over-represented in the sample as a whole.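 Activity criterion: percent growth below 10, measured after cells in 96-well plates were exposed to a single compound concentration for 48 hours.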 A number with no mark means an inactive call. Activity calls are given as the source filed them.

For the assay, the system named is MDA-MB-468 breast. Put plainly: NCI-60 one-dose screen, 48 h (100 = growth as untreated, 0 = no growth, -100 = all killed). The note with it: 10 µM unless noted.
Turning to `C=C(C)[C@@H]1CC[C@]2(C(=O)NCCNCCNCCN)CC[C@]3(C)[C@H](CC[C@@H]4[C@@]5(C)CCC(=O)C(C)(C)[C@@H]5CC[C@]43C)[C@@H]12`, the growth is -49.1% [100 µM] (active).

Consider `O=c1ccn(C2CC(O)C(O)C(CO)O2)c(=O)[nH]1` (stereo not given), for which the growth was 149%.

As to `CC/C=C\C[C@H](F)C/C=C1/C(=O)C=C[C@@H]1C/C=C\CCCC(=O)OC`, the growth is 17.9%.

For `COC(=O)CCC/C=C\C[C@H]1C=CC(=O)/C1=C/C[C@@H](O)C/C=C\CC(F)(F)F`, the growth is -6.29% (active).

For `O=C(CN1CCN(c2cccc(Cl)c2)CC1)N1CCN(c2nnc(-c3ccc(Cl)cc3)c(-c3ccc(Cl)cc3)n2)CC1`, the growth is 97.5%.

As to `CCOC(CNCc1cc(C)c2[nH]c3ccccc3c2c1C)OCC`, the growth is 67.6%.

Turning to `COc1cc2nccc(Oc3ccc(NC(=O)C4(C(=O)Nc5c(F)cc(F)cc5F)CC4)cc3)c2cc1Oc1ccc(N)cn1`, the growth was 33.3%.

For the molecule `CN1CCN(c2ccc(/C=N/n3cnc4oc(-c5ccccc5)cc4c3=N)cc2)CC1`, the growth is 97.6%.

Regarding `CCCCCCCC(=O)SCC/C=C/[C@@H]1CC(=O)NCc2cccc(n2)CN(Cc2ccc3ccccc3c2)CC(=O)N[C@@H](C(C)C)C(=O)O1`, the growth was 7.6% (active).

On to `O=C(c1ccc(/C=C/c2n[nH]c3ccccc23)cc1)N1CCNCC1`, for which the growth is 65.9%.

On to `CCCCCCCCCCCCCCCCNC(=O)Nc1ccc(C)c(NC(=O)NCCCCCCCCCCCCCCCC)c1`, for which the growth was 101%.

For `CCN(CC)C(=S)SC(SC(=S)N(CC)CC)C(=O)c1nnn(-c2ccc([N+](=O)[O-])cc2)c1C`, the growth was 102%.

In the case of `COc1ccc(/C=C(/C(=O)N2CCN(c3ccccc3)CC2)c2cc(OC)c(OC)c(OC)c2)cc1O`, the growth was 17.6%.

As for `COc1ccc(C2=NN(C(C)=O)C(c3cn(-c4ccccc4)nc3-c3ccc(Cl)cc3)C2)cc1` (stereo not given), the growth was -1.41% (active).

Take `O=C1c2[nH]cc(CN[C@@H]3CCCN3)c2C(=O)c2c1c(O)c1ccccc1c2O`: the growth is -92.4% (active).

`Cn1c(=O)[nH]c(=O)c2nc3c(nc21)-c1ccccc1C3=O`: the growth is 82.8%.

Regarding `COC(=O)c1c2c(c(C)[n+]([O-])c1C)C(=O)C=C(NCc1ccc(F)c(Cl)c1)C2=O`, the growth is -70.5% (active).

For `COC(=O)CNC(=O)c1ccc(NC(=O)c2[nH]c(C)c(Cl)c2Cl)c(O[C@H]2CCNC2)c1`, the growth is 112%.

With `COCCOc1cc2ncnc(N3CCN(S(=O)(=O)c4ccccc4Cl)CC3)c2cc1OCCOC`, the growth was 57.1%.

`CN(C)c1ccc2cc3c(cc2c1)Oc1ccccc1N3.[Cl][Zn][Cl]`: the growth was -10.4% (active).

For the molecule `COc1cc(-c2cc(-c3ccc(C)cc3)nc3nc(N)[nH]c(=O)c23)ccc1Oc1ccnc2cc(Cl)ccc12`, the growth is 52.3%.

In the case of `COc1cnc2c(c1)C(=O)c1c-2n(CCCNCCO)c(=O)c2ccncc12`, the growth was -23.9% (active).

Consider `O=C1/C(=C/C2=Cc3ccccc3OC2)SC(=S)N1c1ccc(F)cc1`, for which the growth is 112%.

Turning to `O=C(CSc1nnc(-c2ccc(Cl)cc2)n1-c1ccccc1)Nc1ccc(Br)cc1`, the growth was 59.1%.

As to `CN(C)CC(O)c1ccc(/C=C/c2ccc(Cl)cc2)cc1` (stereo not given), the growth was -84.4% (active).

Regarding `COc1ccc(-c2nc3ncccn3c2-c2nc3ccc(Br)cc3[nH]2)cc1`, the growth is 75.6%.

As for `c1ccc(C(c2nc3ncncc3[nH]2)N2CSc3nc4ccccc4n3C2)cc1` (stereo not given), the growth is 94.8%.

Turning to `Oc1ccc([S+](c2ccc(O)cc2)c2ccc(O)cc2)cc1`, the growth is 98%.

Turning to `CS(=O)(=O)c1ccc(-c2nn(-c3ccccc3)cc2/C=N/NC(=O)c2ccncc2)cc1`, the growth is 99%.

With `CCCCCc1nc2c(c3c1CCCC3)CCCC2`, the growth was 75.5%.

In the case of `COc1ccccc1/C=C1\COc2ccc(O)cc2C1=O`, the growth is 68.7%.

As for `CCCN(CCC)CC(O)COc1ccccc1C(=O)Nc1ccccc1` (stereo not given), the growth is 85.9%.

On to `COc1cc2c(c(OC)c1OC)C(=O)N[C@@H]1[C@@H](O)[C@@H](O)[C@H](O)C[C@@H]21`, for which the growth is 102%.

Turning to `CNC(=O)c1cc(N2CCc3cc(NC(=O)Nc4ccc(N5CCN(C)CC5)c(C(F)(F)F)c4)ccc32)ccn1`, the growth is 77.9%.

For `CC(=O)Oc1ccccc1C(=O)N(Cc1ccc2c(Cl)cc(Cl)c(O)c2n1)c1ccccc1`, the growth is 40.9%.

Take `C/C(CC1(O)C(=O)Nc2ccccc21)=N\O` (stereo not given): the growth is 92%.

On to `N#C/C(=C\c1ccc(-c2cccc(C(F)(F)F)c2)o1)c1ccccc1`, for which the growth was 23.4%.

`Cc1ccc(NC(=O)N/C(N)=N/c2nc(=O)c3ccccc3s2)cc1`: the growth is 89.9%.

In the case of `S=c1cc(S)c2cc(Br)ccc2[nH]1`, the growth is 104%.

Consider `OC(CNC1CCCCC1)Cn1c2ccc(I)cc2c2cc(I)ccc21` (stereo not given), for which the growth was 67.4%.
